Hits are enriched below; roughly 10% of the tested compounds scored in any of these assays.
BAZ2B inh – BAZ2B (human) inhibition; AlphaScreen BAZ2B-H3K14Ac peptide displacement; AID 504333; 360,000 tested, 4.4% active; Q9UIF8; Potency, µM (doses to about 114 µM), for inactives: at the top dose activity change, negative = inhibition, most hits filed as inhibitors; further: potency means the concentration at half of the fitted maximal effect; on the % scale 0 is the no-effect control and ±100 the full control effect; nearly all actives have a fitted effect of over 60% in size
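AlphaScreen displacement of biotin-H3(5-23)K14Ac peptide (50 nM final) from BAZ2B (50 nM final) in PBS pH 7.4, 0.01% Tween-20; complex preformed 30 min RT, then compounds (top 110 uM) 30 min RT, beads 20 min dark.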
HP1b binding inh – inhibitors of HP1-beta chromodomain binding to methylated histone tails | P83916 | AlphaScreen HP1-beta / biotin-H3K9me3 peptide binding | Potency, µM (top dose mostly 114 µM), for the others: at the highest dose activity change, negative = inhibition, usual class: inhibitors | 390,000 tested, 0.56% active; further: potency means the concentration at half of the fitted maximal effect; nearly all actives have a fitted effect of over 70% in size
Target sequence (P83916 whole entry, looked up): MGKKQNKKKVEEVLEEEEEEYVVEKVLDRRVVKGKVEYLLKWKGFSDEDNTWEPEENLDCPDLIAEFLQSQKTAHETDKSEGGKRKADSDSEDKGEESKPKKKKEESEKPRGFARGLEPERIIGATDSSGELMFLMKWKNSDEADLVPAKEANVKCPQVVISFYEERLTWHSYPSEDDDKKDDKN
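Compound inhibition of the preformed complex between 50 nM HP1-beta and 50 nM biotinylated H3K9me3 peptide was read by AlphaScreen. Buffer was PBS pH 7.4 with 0.01% Tween-20. Incubations ran 30 min at room temperature, with 10 ug/mL donor/acceptor beads.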
CtBP-E1A inh – inhibitors of CtBP/E1A interaction. AlphaScreen GST-E1A/His-CtBP binding, 1536-well; stronger effect = lower value. activity change, % (no concentration beside the values). 340,000 tested, 0.49% active; in the data active means activity change below about -65%; inconclusive means mostly about -30% to -63%; further: on the % scale 0 is the no-effect control and ±100 the full control effect
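GST-E1A and His-tagged CtBP (125 nM each as 5X stock) were preincubated with pin-transferred compound for 2 h at 37 °C in the dark, then glutathione donor and nickel acceptor beads were added for 1 h before AlphaScreen reading.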
JMJD2A Tudor inh – JMJD2A Tudor domain (human) inhibition. O75164. AlphaScreen JMJD2A-Tudor / H3K4me3 peptide binding. Potency, µM (top dose mostly 114 µM), inactives show top-dose activity change, negative = inhibition, most hits filed as inhibitors. 390,000 tested, 4.4% active. AID 504339; further: potency means the concentration at half of the fitted maximal effect; on the % scale 0 is the no-effect control and ±100 the full control effect; nearly all actives have a fitted effect of over 50% in size
Six1-Eya2 inh – inhibitors of human Six1/Eya2 interaction; AlphaScreen GST-Six1/His-Eya2 binding, biochemical; stronger effect = lower value; 360,000 tested, 0.56% active; AID 651725; activity change, % (concentration not given with the values); Q15475+O00167; in the data active means activity change below about -65%; inconclusive means mostly about -30% to -63%; further: on the % scale 0 is the no-effect control and ±100 the full control effect
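Six1/Eya2 binding was read as AlphaScreen signal after compounds were pinned into GST-Six1 plus His-tagged Eya2 (5X stock 250/500 nM) in pH 8.0 Tris/NaCl/TCEP buffer, beads added, then incubated 1 h, 37 C, dark.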
G9a inh – inhibitors of human histone lysine methyltransferase G9a | Q96KQ7 | 350,000 tested, 8.8% active | Potency, µM (doses to about 102 µM), without a hit: at the top dose activity, negative = inhibition, usual class: inhibitors | G9a H3K9 monomethylation, AlphaScreen, 2 h; further: potency means the concentration at half of the fitted maximal effect; on the % scale 0 is the no-effect control and ±100 the full control effect; nearly all actives have a fitted effect of over 75% in size
Target sequence (Q96KQ7 913-1193 limits assumed): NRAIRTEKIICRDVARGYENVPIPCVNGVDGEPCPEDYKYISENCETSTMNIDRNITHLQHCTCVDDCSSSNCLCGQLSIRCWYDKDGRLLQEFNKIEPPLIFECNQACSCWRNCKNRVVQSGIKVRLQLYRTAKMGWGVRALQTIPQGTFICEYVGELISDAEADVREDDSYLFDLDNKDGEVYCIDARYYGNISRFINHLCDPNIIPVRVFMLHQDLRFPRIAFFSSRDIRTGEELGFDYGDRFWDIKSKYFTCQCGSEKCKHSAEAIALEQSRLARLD
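Step 1: enzyme (final 20 nM) with compound, 15 min RT. Step 2: substrate peptide 500 nM and SAM 20 uM, 2 h RT. Step 3: anti-H3K9me1 antibody and AlphaScreen beads, 10 min, then plate read.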
* hit, by the source's call; ? = inconclusive; / = no result shown; ! = a repeat was not active; [ ] = dose if it differs, or a comment. Unless noted, the call rests on the fitted dose curve; in most records, active means well fitted inhibition curve with a large enough effect; inconclusive means small, poorly fitted or top-dose-only effect; inactive means no such curve, though single readings can be large or run the other way.

SMILES	BAZ2B inh	HP1b binding inh	CtBP-E1A inh	JMJD2A Tudor inh	Six1-Eya2 inh	G9a inh
Cc1cccc(NC(=O)c2c(NC(=O)C(F)(F)F)sc3c2CCCCC3)c1	-38.1%	-9.1%	/	?	/	?
Nc1c2c(=O)[nH]c(O)cc2nn1-c1ccccc1	/	4.1%[57 µM]	-66.3*	-15.9%	6.8	/
C[N+]1(CCCCCCC(=O)/C=N/O)CCCCCC1	-28.0%	22.3%	1.8	-5.9%	4.3	14.1µM*
Cc1cc(=O)oc(C)c1C(=O)N1CCN(C(c2ccccc2)c2ccccc2)CC1	-32.9%	48.0%	0.0	-13.2%	19.0	50.1µM*
Nc1nc2ccccc2n1C(=O)c1ccccc1	79.4µM*	36.4%	/	-10.7%	-6.2	/
O=C(O)c1ccc(NC2=C(N3CCOCC3)C(=O)c3ccccc3C2=O)cc1	?	12.6%	6.0	-17.2%	2.5	?
CC(C)(Cc1c[nH]c2ccccc12)NCC(O)COc1ccccc1C#N (configuration not stated)	/	/	/	/	/	-28.8%[12.7 µM]
Cc1ccc(N2CC(C(=O)NC3=NCCS3)CC2=O)cc1C (configuration not stated)	5.1%	15.0%	-6.7	-20.8%	9.3	-12.8%[59 µM]
CCOC(=O)CNC(=O)CN1CCCN(S(=O)(=O)c2ccc(Br)s2)CC1	5.7%	33.7%	-1.6	-14.2%	-4.0	50.1µM*
COc1ccc(C2C=C(c3ccc(Br)s3)Nc3ncnn32)cc1OC (configuration not stated)	?	/	/	/	/	11.2µM*
CC(C)(S)[C@@H](N)C(=O)O	44.7µM*	-19.1%	-19.3	3.98µM*	-6.3	?
COc1ccc(Cl)cc1C(=O)Nc1ccc2c(c1)OCCO2	11.5%	28.9%	6.4	8.2%	-0.5	14.8%[59 µM]
COc1ccccc1N1CCN(c2cc(C)nc3nncn23)CC1	0.1%	32.7%	/	-0.6%	/	-6.4%[59 µM]
Cc1ccc(-n2cc(C(=O)Oc3ccc(F)cc3)c3ccccc3c2=O)cc1	1.9%	20.1%[57 µM]	/	-18.4%	/	-4.8%[59 µM]
CCCCOC(=O)C1[C@H]2C(=O)N(c3ccccc3CC)C[C@]23C=C[C@H]1O3 (some centres not stated)	7.8%	36.8%	3.3	-7.3%	2.9	-15.0%[12.7 µM]
Cc1ccc(NC(=O)CSc2nnc(C3CC3)n2CC2CCCO2)c(C)c1 (configuration not stated)	-2.1%	34.8%	4.3	4.9%	3.0	4.2%
CCCCOC(=O)C1CCCC(C)N1 (configuration not stated)	-38.5%	-6.1%	-24.7	22.4µM*	4.4	28.2µM*
Cc1ccc(-c2nc(SCC(=O)NCC3CCCO3)c3c(=O)n(C)c(=O)n(C)c3n2)cc1 (configuration not stated)	6.6%	33.0%[57 µM]	/	3.2%	/	8.4%[59 µM]
Nc1cccnc1Sc1ccc([N+](=O)[O-])cn1	-29.1%	-15.7%	-17.9	1.58µM*	-0.6	1µM*
CCOc1ccc(-c2nnc(SCC(=O)Oc3ccccc3)o2)cc1	?	11.8%	/	-16.9%	/	-34.4%[59 µM]
CC(C)COCC(CN(Cc1ccccc1)c1ccccc1)N1CCCC1 (configuration not stated)	?	35.0%	-17.9	-2.9%	-15.8	10µM*!
CC(=O)Nc1ccc(-n2cc3c(c2-c2ccc(C)cc2)c(=O)n(C)c(=O)n3C)cc1	?	-10.0%	/	-34.7%	/	?
N#Cc1c(SCC(=O)Nc2cccc(F)c2)sc2c(O)cc(=O)[nH]c12	-33.8%	14.0%	22.7	-18.0%	-13.3	?
O=C(CN1C(=O)C2C3C=CC(C3)C2C1=O)Nc1nc2ccccc2[nH]1 (configuration not stated)	-35.2%	6.4%	4.2	11.2µM*	-2.9	79.4µM*
COc1ccc(Cn2c(=S)[nH]c3ccccc32)cc1	-30.3%	32.6%	1.1	-22.8%	1.2	1.78µM*
SMILES	BAZ2B inh	HP1b binding inh	CtBP-E1A inh	JMJD2A Tudor inh	Six1-Eya2 inh	G9a inh
C=CCc1ccc(OCCOCCOc2cccc3ccc(C)nc23)c(OC)c1	28.2µM*	15.8µM*	-1.7	1.12µM*	-3.9	3.55µM*
CCOc1ccc(Cl)cc1S(=O)(=O)NCc1ccccn1	-15.0%	-31.3%	/	-12.0%[11.4 µM]	1.2	-4.5%
COc1ccc(-c2nnc(C3CCN(S(=O)(=O)c4cccc(Cl)c4)CC3)o2)cc1	-7.8%	24.5%	/	?	/	11.2µM*
COc1ccccc1Nc1nc(NCc2ccco2)c2ccccc2n1	?	10.8%	-4.8	-31.3%	-3.4	50.1µM*
Cc1cnc(NC(=O)CCNC(=O)c2ccccc2Cl)s1	9.0%	40.0%	2.7	5.5%	7.8	-4.5%
Cc1ccc(O)c(CN(C)Cc2cc(C)ccc2O)c1	/	-5.3%	7.4	?	-9.2	/
O=S(=O)(c1ccc(Cl)cc1)c1nc(-c2cccs2)oc1SCc1ccccc1F	-0.8%	42.3%	/	-1.7%	/	-24.7%[59 µM]
Cc1nnc(NC(=O)CSc2nnc(-c3ccoc3C)n2CC(C)C)s1	62.6%	-6.5%	-1.4	50.1µM*	-1.2	26.0%[12.7 µM]
CCN1CCCc2cc(CN(CCN3CCOCC3)C(=S)Nc3cccc(Cl)c3)ccc21	7.08µM*	?	?	11.2µM*	?	?
CCOc1ccc(CCNC(=O)Cn2nc(C)n3c(cc4occc43)c2=O)cc1OCC	0.5%	4.4%	/	-15.8%	/	5.3%[59 µM]
Cc1cc2c(cc1C)NC(CC(=O)NCc1ccccc1)C(=O)N2 (configuration not stated)	7.2%	19.8%	-11.8	-24.1%	-7.4	3.16µM*
COC(=O)c1ccc(NC(=O)c2cc(=O)c3ccc(C)cc3o2)cc1	6.0%	23.2%	/	-10.8%	/	-5.3%[59 µM]
CCOc1ccc(NC2=C(OC)C(=O)c3ccccc3C2=O)cc1	10µM*	25.1µM*	?	8.91µM*	-74.9*	8.91µM*
Cc1ccc(NC(=O)Cn2c(SCc3ccc(F)cc3)nc3cccnc32)cc1F	-2.2%	34.4%	/	-17.2%	/	-26.3%[59 µM]
C=CCOc1c(Br)cc(CNn2c(C)n[nH]c2=S)cc1OCC	-32.5%	23.2%	3.4	?	-3.9	15.8µM*
Cc1ccc(-c2noc(C3CCCN(S(=O)(=O)c4ccc5ccccc5c4)C3)n2)o1 (configuration not stated)	-9.9%	-1.2%	5.1	-27.9%	-5.3	35.5µM*
CCOC(=O)c1ccc(N2Cc3ccccc3C2=NC(=O)c2ccncc2)cc1	-1.1%	46.5%	10.5	-2.1%	-2.8	?
Cc1ccc(N2CCN(C(=S)c3ccc(-c4cccc([N+](=O)[O-])c4)o3)CC2)cc1	?	?	/	?	-19.3	8.91µM*

From PubChem
